About 320 (3.2%) of roughly 10,000 compounds were called active. This is one part of a sample in which actives are shown more often than they occur. Unmarked numbers belong to inactive results. Rule as the data show it: active = CPE inhibition mostly above about 9.1% (no sharp cut-off); inactive = mostly below about 7.2%.

A short description of the test: Dengue virus cytopathic effect inhibitors, cell-based, CPE readout, HTS (AID 540333). The conditions noted are these: Dengue virus CPE inhibition in host cells, at 20 µM; active compounds read high. For orientation: Cytopathic effects are the visible damage that an infection or toxin causes in cultured cells.
With `O=C(/C=C/c1ccc(Cl)cc1Cl)NCCSCc1ccccc1`, the CPE inhibition is 0.45%.

Take `O=C(O)CCC(=O)Nc1ccccc1C(=O)NCc1ccccc1`: the CPE inhibition is 1.71%. The same measure for `Cc1cnc(C(=O)OCC(=O)Nc2cccc(S(=O)(=O)N3CCCCC3)c2)cn1`: “inactive”; for `COc1ccc(-c2nn(-c3ccccc3)cc2/C=C(/C#N)C(N)=O)cc1[N+](=O)[O-]`: “inactive”. Turning to `c1ccc2c(c1)CCN(c1nc(CN3CCOCC3)nc3sc4c(c13)CCCC4)C2`, the CPE inhibition was 7.32%.

`O=C(CSc1nc2ccccc2c(=O)n1-c1ccc(F)cc1F)c1c[nH]c2ccccc12`: the CPE inhibition is 2.1%. The same measure for `CCC(C)NC(=S)N1CCN(C(c2ccccc2)c2ccccc2)CC1` (configuration not stated): 11% (active); for `CC(C)c1ccccc1NC(=O)COC(=O)c1ccc(Cl)c(S(=O)(=O)N2CCCCCC2)c1`: 0.87%; for `COC(=O)c1c(NC(=O)CN(c2ccccc2)S(C)(=O)=O)sc2c1CCCC2`: 18% (active). The same measure for `COc1ccc([C@@H]2[C@@H]3C(=O)N(C(C)(C)C)C(=O)[C@@H]3[C@]3(Cc4ccccc4)C(=O)N(c4ccc(OC)cc4)C(=O)N23)cc1`: 0.525%. As for `O=C(Cc1ccc(Cl)cc1)Nc1cccc(S(=O)(=O)Nc2ccccc2F)c1`, the CPE inhibition was 0.29%. In the case of `Cc1ccc(NC(=O)CNc2ccc(Cl)cc2F)cc1`, the CPE inhibition was 0.58%.

In the case of `O=C(CCc1nc2ccccc2c(=O)[nH]1)OCC(=O)c1ccc(C2CCCCC2)cc1`, the CPE inhibition is 1.97%.

Consider `S=C(Nc1ccc(Br)cc1)NC1CCCCC1`, for which the CPE inhibition was 4.99%. The same measure for `Cc1ccc(C(=O)O/N=C(\N)c2cccnc2)cc1[N+](=O)[O-]`: 1.06%; for `COc1ccccc1C(NC(=O)C1CCCCC1)c1c(O)ccc2ccccc12` (configuration not stated): 0.755%. Take `CCOC(=O)CN1C(=O)N[C@@H](c2ccccc2)[C@@H](C(=O)OC)[C@H]1C`: the CPE inhibition is 0.065%. In the case of `Cc1ccc(C)c(N(CC(=O)Nc2ccccc2C(=O)NCc2ccco2)S(=O)(=O)c2ccccc2)c1` it was 0.06%. In the case of `N#CC(C#N)=C1C=CC=CN1/C(=C\c1ccco1)C(=O)c1ccc(-c2ccccc2)cc1` it was “inactive”; in that of `CCC(=O)NC(Nc1nc(C)cs1)(C(=O)OC)C(F)(F)F` (configuration not stated), 0.32%; in that of `O=C(Cc1ccc(Br)cc1)N1CCN(c2ccccn2)CC1`, “inactive”. The same measure for `COC(=O)c1c(NC(=O)CN2C(=O)NC(CCc3ccccc3)C2=O)sc2c1CCCCC2` (configuration not stated): 25.6% (active); for `O=C(NCCCN1CCOCC1)c1onc(CSc2ccccc2)c1C(=O)NCCCN1CCOCC1`: “inactive”; for `CC/C(=N\NC(=O)C(N)=O)c1ccccc1O`: “inactive”. As for `COc1ccc(-n2c(CNc3ccc(C)cc3)nnc2SCc2ccccc2)cc1`, the CPE inhibition is 13.1% (active). The same measure for `N#C/C(=C\c1cccs1)c1nc2ccccc2[nH]1`: “inactive”.

As for `O=C(NC(=S)N1CCN(c2ccc(F)cc2)CC1)C12CC3CC(CC(C3)C1)C2`, the CPE inhibition was 0.245%. The same measure for `CCN(Cc1ccccc1)C(=O)C1CCN(CC2CC=CCC2)CC1` (configuration not stated): “inactive”; for `Cc1ccc(NC(=O)CSc2nc(N)c3c4c(sc3n2)CSC(C)(C)C4)cc1`: 16.2% (active); for `O=[N+]([O-])c1cc2oc3c(c2c(C=NCc2ccncc2)c1O)CCCC3`: 1.15%. On to `CCN1C(=O)[C@H]2[C@@H](c3ccc(-c4ccc(Cl)c(Cl)c4)cc3)N3CCCC[C@@]3(C(=O)OC)[C@H]2C1=O`, for which the CPE inhibition is 15.9% (active). In the case of `CC(Sc1nc(N)c2c3c(sc2n1)CSC(C)(C)C3)C(=O)Nc1ccccc1` (configuration not stated) it was 6.62%; in that of `C/C(=N\NC(=O)CNc1cccc(C(F)(F)F)c1)c1cccc(Br)c1`, 7.08%. The same measure for `C=CCNC(=O)C12CCC(C)(C(=O)C1Br)C2(C)C` (configuration not stated): 0.36%.

As for `COCC(C)NC(=O)c1ccccc1[N+](=O)[O-]` (configuration not stated), the CPE inhibition is 1.6%. Regarding `CCN1C(=O)[C@@H]2[C@@H](c3ccc(-c4ccc(OC)cc4)cc3)N3CCC[C@@]3(C(=O)OC)[C@@H]2C1=O`, the CPE inhibition is 0.355%.

Regarding `Cc1ccnc(NC(=S)NC(=O)c2cncc(Br)c2)c1`, the CPE inhibition is 0.165%. `CC(C)(C)c1nnc(N/N=C/c2ccccc2)n(N)c1=O`: the CPE inhibition was 2.69%. In the case of `Cc1ccc(CN2C(=O)C(CC(C)C)Nc3ncnc(N4CCN(c5ccccc5)CC4)c32)cc1` (configuration not stated), the CPE inhibition was 37.1% (active). `Cc1ccc(NC(=O)CSc2ccccc2NC(=O)c2ccccc2)cc1Cl`: the CPE inhibition is 2.96%.

Turning to `COc1cccc(-c2ncc3ccccc3c2COC(=O)c2ccc(C(C)(C)C)cc2)c1`, the CPE inhibition is 15.2% (active). The same measure for `CC(C)N(C(=O)COC(=O)CNC(=O)c1ccc(Br)cc1)c1ccccc1`: “inactive”.

`COC(=O)c1ccc(Oc2c(Cl)cccc2[N+](=O)[O-])cc1`: the CPE inhibition is 0.625%.

In the case of `Cc1cc(O)c(C2=Nc3ccccc3SC(c3ccc(Cl)cc3)C2)c(=O)o1` (configuration not stated), the CPE inhibition is 5.1%. As for `O=C(Oc1ccccc1N1C(=O)C2CC=CCC2C1=O)c1ccc(Br)cc1` (configuration not stated), the CPE inhibition was 0.075%.

For the molecule `Cc1ccc(NNC(=O)C(O)(c2cccc(C(F)(F)F)c2)c2cccc(C(F)(F)F)c2)cc1`, the CPE inhibition was 7.56%.

For `CCc1ccc(-c2nc(NC(=O)c3ccc(OCC(=O)Nc4ccc(F)cc4)c(OC)c3)sc2C)cc1`, the CPE inhibition is 0.375%. As for `CC(=O)CC[C@@H](C)O[C@@H]1OC(C)[C@H](O)CC1O` (some centres not stated), the CPE inhibition was 0.175%. Take `CCc1ccc(OC(C)c2nnc(SCC(=O)Nc3ncccc3C)n2C)cc1` (configuration not stated): the CPE inhibition is 0.355%. In the case of `O=C1c2cccc(OCc3ccc(F)cc3)c2CCN1Cc1ccc(F)cc1` it was 7.61%. For the molecule `Cc1ccc(-n2c(=S)[nH]c3nc4c(cc3c2=O)COC(C)(C)C4)cc1`, the CPE inhibition result is “inactive”. In the case of `CC(NS(=O)(=O)c1ccc2c(c1)OCCCO2)C(=O)O` (configuration not stated), the CPE inhibition was 0.55%. In the case of `CC(C)CNC(=S)N1CCN(C(c2ccccc2)c2ccccc2)CC1`, the CPE inhibition was 27.6% (active). For the molecule `c1ccc(NCc2nc3ccccc3n2CCOc2ccccc2)cc1`, the CPE inhibition is 0.715%. The same measure for `O=C(COc1ccc2c(-c3ccccc3)cc(=O)oc2c1)NCc1cccs1`: 0.675%; for `C[C@]12C(=O)N(c3ccc(C(F)(F)F)cc3)C(=O)N1[C@H]1c3ccccc3OC[C@@H]1[C@H]2c1ccccc1`: 11.2%; for `CCCN(CC(=O)Nc1ccc(F)c(F)c1F)CC(=O)Nc1c(Cl)cccc1Cl`: 1.15%.

Take `Cc1ccc(N2C(=O)[C@@H]3C(C(=O)C(c4ccccc4)c4ccccc4)=NN[C@@H]3C2=O)cc1`: the CPE inhibition is 0.425%.

Take `O=C1N=C(N2CCCC2)CN1c1ccccc1`: the CPE inhibition was 0.23%. The same measure for `Cc1ccc(NC(=O)CSc2nnc(-c3cccs3)o2)cc1S(=O)(=O)N1CCCCC1`: “inactive”; for `O=C(N=C1c2ccccc2CN1c1ccccc1)c1cccc([N+](=O)[O-])c1`: “inactive”; for `COc1cc(C#Cc2c(C=O)n(C)c3ccccc23)cc(OC)c1`: 8.36% (active).

`COc1ccc(C(=O)N[C@H](C(=O)OCC(=O)NC(=O)c2cccn2C)C(C)C)cc1`: the CPE inhibition result was “inactive”. The same measure for `COc1ccc(Cc2nnc(NC(=O)CSc3ccc(C)cc3)s2)cc1`: 0.25%; for `COc1ccc2oc(=O)c(/C(C)=N/Nc3nc(-c4cc(C)ccc4C)cs3)cc2c1`: “inactive”; for `O=C1S/C(=C\c2ccccc2)C(=O)N1CC(O)Cn1c2ccccc2c2ccccc21` (configuration not stated): “inactive”. Take `CCOc1ccc(NCc2nnc(SCC(=O)Nc3nc(-c4ccccc4)cs3)n2-c2ccccc2)cc1`: the CPE inhibition was 0.01%. In the case of `CC(Sc1ncnc2ccccc12)C(=O)Nc1ccc2c(c1)OCCO2` (configuration not stated) it was 12.4% (active).

Consider `O=C(COC(=O)Cc1ccsc1)NC(c1ccccc1)c1ccccc1`, for which the CPE inhibition result was “inactive”. The same measure for `O=C(CSc1nnc(CNC(=O)C23CC4CC(CC(C4)C2)C3)n1-c1ccccc1)Nc1ccc(F)cc1`: 6.17%; for `Cc1c(NC2=C(Cl)C(=O)N(c3ccccc3Cl)C2=O)c(=O)n(-c2ccccc2)n1C`: “inactive”. In the case of `CCS(=O)(=O)c1nc(S(=O)(=O)c2ccc(Cl)cc2)c(N2CCc3ccccc3C2)s1` it was 0.63%; in that of `COc1ccc(C)cc1NCC(=O)Nc1ccc(C(C)(C)C)cc1`, 15.4% (active); in that of `CNC(=O)/C(C#N)=C/c1c(N(Cc2ccccc2)Cc2ccccc2)nc2ccccn2c1=O`, 14.1% (active).

As for `CCOC(=O)c1ccc(-c2ccc(/C=N/NC(=O)CN(c3ccccc3Cl)S(C)(=O)=O)o2)cc1`, the CPE inhibition was 12.9% (active).

As for `O=C(/C=C/c1ccc(-c2ccccc2[N+](=O)[O-])o1)c1ccccc1`, the CPE inhibition is 3.25%.

Regarding `Cn1nccc1C(=O)Nc1ccn(C23CC4CC(CC(C4)C2)C3)n1`, the CPE inhibition is 1.19%.

For `COc1ccc(CCN(C)c2ccc(S(=O)(=O)N3CCCC3)cc2[N+](=O)[O-])cc1OC`, the CPE inhibition entry is “inactive”. For `Cc1cc(C)cc(NC(=O)C(NCC2CCCO2)c2ccccc2)c1` (configuration not stated), the CPE inhibition result is “inactive”. In the case of `COc1cc(C(=O)Nc2nc(-c3cc(C)ccc3C)c(C)s2)ccc1OCC(=O)Nc1ccc(F)cc1` it was 14.4% (active); in that of `Cc1ccccc1NC(=O)C(=O)NC(C)CCc1ccccc1` (configuration not stated), “inactive”. Regarding `COc1ccc2c(c1)-c1nc(/N=C/c3ccc(O)c(OC)c3)sc1CC2`, the CPE inhibition is 1.8%. With `COC(=O)c1ccccc1NC(=S)N(Cc1ccc2c(c1)OCO2)Cc1cc2cc(C)ccc2[nH]c1=O`, the CPE inhibition is 21.6% (active). The same measure for `C[C@@]12C(=O)Nc3ccc(F)cc3C(=O)N1[C@H]1c3cc(Br)ccc3OC[C@@H]1[C@@H]2c1ccccc1`: 6.78%. The same measure for `Cc1cc(OCCOCCN(C)C)ccc1Cl`: 0.765%; for `Cc1ccc(C2=[N+]([O-])C(C)(C)N(O)C2(C)C)cc1`: “inactive”. As for `CCOc1ccccc1NC(=O)c1cc(C(=O)c2cc(OC)ccc2O)coc1=N`, the CPE inhibition entry is “inactive”.

As to `CN(CC(=O)Nc1ccc(S(=O)(=O)N2CCCC2)cc1)Cc1cccc(Cl)c1Cl`, the CPE inhibition was 9% (active). In the case of `CCOC(=O)c1c(C(F)(F)F)cc(-c2ccc(F)cc2)nc1C` it was “inactive”. With `Cc1ccc(NC(=O)CSc2ncnc3ccccc23)cc1S(=O)(=O)N1CCCCC1`, the CPE inhibition is 2.42%. In the case of `COC(=O)c1ccccc1NC(=S)N(Cc1ccc2c(c1)OCO2)Cc1cc2ccc(OC)cc2[nH]c1=O` it was 23.8% (active); in that of `COc1cc(C(=O)NNC(=S)NC(=O)c2ccc(Cl)cc2)cc(OC)c1OC`, 2.02%.
